According to ChEMBL document CHEMBL3988442, “University of Dundee, Small-Polar-MMV Screening Library” (2021):
About 13,000 (27%) of roughly 48,000 compounds showed an effect of 50% or more. This is one part of the list.

These compounds were tested on Wolbachia pipientis (assay: Anti-Wolbachia Cell-Based Screen). Conditions: 5 µM.
Type: functional
Set-up: scale not given: in the data most compounds retested in dose-response had high values

Row | SMILES | Percent Effect [%]
1 | c1cncc(CN2CCC(c3csc4nccn34)CC2)c1 | 140.6
2 | CC(C)CNC(=O)N1CCC2(CC1)OC(C(N)=O)Cn1ccnc12.O=C(O)C(F)(F)F (configuration not stated) | 99.99
3 | COc1ccc(-n2ccc(C(=O)N3CCC(C(N)=O)C3)n2)cc1 (configuration not stated) | -0.5166
4 | CCN(CC)C(=O)N1CCN(CCc2ccncc2)CC1 | 2.653
5 | Cc1cc(C(=O)N2CCCCC2c2nc(C)cs2)[nH]n1 (configuration not stated) | 5.063
6 | Cc1ccc(NCc2ccco2)cc1N1CCOC1=O | -6.269
7 | Cc1ccc(NC(=O)CS(=O)(=O)NC2CCC(C)CC2)nc1 (configuration not stated) | 0.19
8 | Cc1c(-c2c(-c3ccccc3)ncn2[C@@H](C(=O)O)[C@H](C)O)cnn1C | -13.76
9 | CC(=O)NCCNC(=O)NCc1ccc(Br)cc1Cl | -4.256
10 | COc1ccc2[nH]cc(-c3ccnc(N4CCC(C)CC4)n3)c2c1 | 108.4
11 | Cc1ccc(-c2cc(CNCCn3cc(C)cn3)on2)cc1 | -23.87
12 | C[C@@H]1CN(C2(C(=O)N3CC[C@H](O)C3)Cc3ccccc3C2)C[C@H](C)O1 | 3.055
13 | CCc1nc(C2CCCN(C(=O)C(C)(C)NS(C)(=O)=O)C2)no1 (configuration not stated) | 113.6
14 | CC(C)Cn1cnc2ccc(NC(=O)CCCn3cccn3)cc2c1=O | 102.5
15 | Cc1cc2c(cc1C)C(NCc1nnc3n1CCCCC3)CCCO2 (configuration not stated) | 3.518
16 | CC(C)NC(=O)CN(C)C1CCN(c2ccc(C#N)cn2)CC1 | -9.804

Row | SMILES | Percent Effect [%]
17 | CN1N=C(C(=O)Nc2cc(F)ccc2OCC2CCCO2)CCC1=O (configuration not stated) | 0.7919
18 | Cc1noc(C)c1C(=O)N1CCCC(c2c(C)c(=O)nc3n2CCC3)C1 (configuration not stated) | 87.08
19 | Cc1cc(C2CCCN2CCCc2nc3ccccc3o2)on1 (configuration not stated) | 8.097
20 | O=C(NCCCN1CCCCC1)c1ccc(-n2ccc3ccccc32)s1 | -1.697
21 | CCS(=O)(=O)N1CC[C@@H]2[C@H](CC1)N(Cc1cccnc1)CCS2(=O)=O.O=C(O)C(F)(F)F.O=C(O)C(F)(F)F | 110.8
22 | COc1ccc(CN2CCCC2Cn2nc(C)nc2C)cc1F (configuration not stated) | -0.5946
23 | CC(C)[C@@H]1CN(C(=O)c2ccsc2)C[C@H]1C(=O)O | 124.9
24 | CCn1nc(-c2ccccc2F)ccc1=O | 11.86
25 | COC1COC2(CCN(C(=O)c3ccc4ccccc4c3)CC2)C1 (configuration not stated) | 112.4
26 | Cc1nc(CN2CCN(C(=O)CCc3cccc(Cl)c3)CC2)no1 | 2.234
27 | Cn1cnnc1S(=O)(=O)C1CCN(C(=O)c2ccco2)CC1 | 9.772
28 | CC(=O)Nc1ccc2nc(-c3nccn3CCCN(C)C)ccc2c1 | 3.374
29 | CC(C)(O)c1cn(C2CCN(C(=O)CCC3CCCC3)CC2)nn1 | 7.362
30 | COc1cc(N2CCC(c3nccn3Cc3ccccc3)CC2)ncn1 | -9.757
31 | O=C(Cc1cccc(Cl)c1)N[C@@H]1CCNC[C@H]1O | 4.451
32 | CN(C)C(=O)CN1CCC2(C1)CN(CC1CCOCC1)C2 | -9.984
